Reference: PubChem BioAssay (NCI)
Compounds without any hit were thinned out: in the full panel of roughly 79,000, 15% have a hit. Activity calls are given as the source filed them. Rule as the data show it: active = growth inhibition above about 70%; inactive = the rest.

What was measured:
[1] = NCI Yeast Anticancer Drug Screen. Data for the rad52 strain (AID 147);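 also: 0% = growth of vehicle-treated control cultures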; settings: S. cerevisiae rad52 mutant growth inhibition, stronger effect = higher value
In short: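 Yeast strain carrying a DNA damage repair alteration was exposed to test compounds. Growth inhibition was measured relative to vehicle-treated controls.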

[2] = NCI Yeast Anticancer Drug Screen. Data for the wt1 strain (AID 149);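 also: 0% = growth of vehicle-treated wt1 cultures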; settings: S. cerevisiae wt1 strain (SPY 50644) growth inhibition, stronger effect = higher value
In short: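 Compounds are added to wt1 yeast cultures. Growth is then measured. Inhibition is expressed relative to vehicle-treated controls.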

[3] = NCI Yeast Anticancer Drug Screen. Data for the rad50EPP+ strain (AID 151);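 also: 0% = growth of vehicle-treated control cultures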; settings: S. cerevisiae rad50 mutant strain, stronger effect = higher value
In short: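 Yeast strain carrying rad50 alteration (rad50EPP+) exposed to compounds; growth inhibition measured relative to vehicle-treated controls.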

[4] = NCI Yeast Anticancer Drug Screen. Data for the mgt1 strain (AID 153); settings: S. cerevisiae mgt1 mutant growth inhibition, stronger effect = higher value
In short: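 Yeast mgt1 strain (DNA repair/cell-cycle alteration panel) exposed to compounds; growth inhibition measured relative to vehicle-treated controls.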

[5] = NCI Yeast Anticancer Drug Screen. Data for the rad50 strain (AID 155);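 also: 0% = growth of vehicle-only cultures of the same strain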; settings: S. cerevisiae rad50 strain growth inhibition, stronger effect = higher value
In short: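 Inhibition values express reduced yeast growth in compound-treated cultures relative to vehicle-treated controls.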

[6] = NCI Yeast Anticancer Drug Screen. Data for the mec2-1 strain (AID 157); settings: S. cerevisiae mec2-1 strain, stronger effect = higher value
In short: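 mec2-1 yeast strain, carrying an alteration in DNA damage repair or cell cycle control, was exposed to compounds; growth inhibition was measured relative to vehicle-treated controls.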

[7] = NCI Yeast Anticancer Drug Screen. Data for the rad14 strain (AID 159);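 also: 0% = growth of vehicle-treated control cultures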; settings: S. cerevisiae rad14 strain growth inhibition, stronger effect = higher value
In short: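 A mutant yeast strain defective in DNA damage repair is treated with compound; inhibition of its growth is scored against untreated, vehicle-exposed cultures.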

[8] = NCI Yeast Anticancer Drug Screen. Data for the sgs1 mgt1 strain (AID 161);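 also: 0% = growth of cultures given vehicle only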; settings: S. cerevisiae sgs1 mgt1 strain, stronger effect = higher value
In short: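 This yeast growth screen uses a strain with defined DNA-repair lesions; compound-treated growth is compared with vehicle-treated growth.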

[9] = NCI Yeast Anticancer Drug Screen. Data for the CLN2oe strain (AID 163);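 also: 0% = growth of vehicle-only control cultures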; settings: S. cerevisiae CLN2oe strain, stronger effect = higher value
In short: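 Yeast cells carrying a defined cell-cycle control alteration were exposed to test compounds. Growth inhibition was scored against vehicle-treated control cultures.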

[10] = NCI Yeast Anticancer Drug Screen. Data for the cln2 rad14 strain (AID 165);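 also: 0% = growth equal to vehicle treated cultures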; settings: S. cerevisiae cln2 rad14 strain, stronger effect = higher value
In short: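 Yeast carrying cln2 and rad14 alterations (cell cycle control and DNA damage repair) were exposed to compounds. Growth inhibition was measured against vehicle-treated controls.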

[11] = NCI Yeast Anticancer Drug Screen. Data for the bub3 strain (AID 167); settings: S. cerevisiae bub3 mutant strain, stronger effect = higher value
In short: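 Steps: expose the mutant yeast strain to compound; grow alongside vehicle-treated cultures; measure growth; express inhibition against the vehicle cultures.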

[12] = NCI Yeast Anticancer Drug Screen. Data for the wt2 strain (AID 169);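 also: 0% = growth of vehicle-treated yeast cultures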; settings: S. cerevisiae wt2 strain growth inhibition, stronger effect = higher value
In short: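 Yeast cells were exposed to test compounds, and growth inhibition was measured relative to vehicle-treated controls.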

[13] = NCI Yeast Anticancer Drug Screen. Data for the mlh1 strain (AID 171);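 also: 0% = growth of vehicle-treated control cultures of the same strain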; settings: S. cerevisiae mlh1 strain growth inhibition, stronger effect = higher value
In short: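 Yeast carrying a defined genetic alteration in DNA damage repair or cell cycle control were exposed to test compounds. Growth inhibition was measured relative to vehicle-treated controls.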

[14] = NCI Yeast Anticancer Drug Screen. Data for the sgs1 strain (AID 173);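 also: 0% = growth of vehicle-only control cultures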; settings: S. cerevisiae sgs1 mutant, stronger effect = higher value
In short: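 Yeast mutant strains carrying defined defects in DNA damage repair or cell cycle control were exposed to test compounds. Growth inhibition was scored against vehicle-treated controls.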

[15] = NCI Yeast Anticancer Drug Screen. Data for the mlh1 rad18 strain (AID 175); settings: S. cerevisiae mlh1 rad18 strain growth inhibition, stronger effect = higher value
In short: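 Growth inhibition of the yeast strain was measured after compound exposure and expressed relative to vehicle-treated controls. The strain carries defined defects in DNA damage repair.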

[16] = NCI Yeast Anticancer Drug Screen. Data for the rad18 strain (AID 177); settings: S. cerevisiae rad18 mutant growth inhibition, stronger effect = higher value
In short: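 Yeast carrying a defined DNA damage repair alteration were exposed to compounds. Growth inhibition was expressed relative to vehicle-treated controls.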

[17] = at 5.0 µM (retest, dose inferred, filed as 0.5)
[18] = at 50.0 µM (retest, dose inferred, filed as 5.0)

Measured: growth inhibition

CC1=C(C)Cc2c(O)ccc(O)c2C1
active: [5]; [18] 99% | [5]; at 50.0 µM 94.5% | [5]; at 100.0 µM 93% | [6]; [18] 99% | [8]; [18] 98% | [10]; [18] 98% | [11]; [17] 94% | [11]; [18] 99% | [11]; at 50.0 µM 83% | [15]; [18] 99% | [15]; at 50.0 µM 93.2% | [16]; at 100.0 µM 93%
inactive: [1]; at 1.2 µM 1% | [1]; at 3.7 µM 12% | [1]; at 11.0 µM 25% | [1]; at 33.0 µM 20% | [1]; at 100.0 µM 61% | [2]; at 1.2 µM -1% | [2]; at 3.7 µM -3% | [2]; at 11.0 µM -3% | [2]; at 33.0 µM -3% | [2]; at 100.0 µM -20% | [3]; at 1.2 µM 20% | [3]; at 3.7 µM 46% | [3]; at 11.0 µM 67% | [3]; at 33.0 µM 43% | [3]; at 100.0 µM 58% | [4]; at 1.2 µM -2% | [4]; at 3.7 µM 2% | [4]; at 11.0 µM 6% | [4]; at 33.0 µM -1% | [4]; at 100.0 µM 29% | [5]; at 1.2 µM 1% | [5]; at 3.7 µM 17% | [5]; [17] -9% | [5]; at 11.0 µM 38% | [5]; at 33.0 µM 33% | [6]; at 1.2 µM -3% | [6]; at 3.7 µM -3% | [6]; [17] 30% | [6]; at 11.0 µM -3% | [6]; at 33.0 µM -4% | [6]; at 50.0 µM 45.8% | [6]; at 100.0 µM 20% | [7]; at 1.2 µM 2% | [7]; at 3.7 µM 9% | [7]; at 11.0 µM 18% | [7]; at 33.0 µM 13% | [7]; at 100.0 µM 47% | [8]; [17] 5% | [8]; at 50.0 µM 33.8% | [9]; at 1.2 µM -10% | [9]; at 3.7 µM -8% | [9]; at 11.0 µM -7% | [9]; at 33.0 µM -11% | [9]; at 100.0 µM 33% | [10]; [17] 31% | [10]; at 50.0 µM 48.9% | [11]; at 1.2 µM -3% | [11]; at 3.7 µM -5% | [11]; at 11.0 µM -4% | [11]; at 33.0 µM 3% | [11]; at 100.0 µM 63% | [12]; at 1.2 µM -12% | [12]; at 3.7 µM -6% | [12]; at 11.0 µM -4% | [12]; at 33.0 µM 3% | [12]; at 100.0 µM -4% | [13]; at 1.2 µM -1% | [13]; at 3.7 µM 5% | [13]; at 11.0 µM 12% | [13]; at 33.0 µM 6% | [13]; at 100.0 µM 44% | [14]; at 1.2 µM -21% | [14]; at 3.7 µM -5% | [14]; at 11.0 µM -9% | [14]; at 33.0 µM 7% | [14]; at 100.0 µM 67% | [15]; [17] 52% | [16]; at 1.2 µM 0% | [16]; at 3.7 µM 10% | [16]; at 11.0 µM 18% | [16]; at 33.0 µM 14%
